Read-out in assay [1]: Thrombomodulin, THBD (gene 7056)
The experiment in a line: BSK_CASM3C_Thrombomodulin: BioMAP Diversity Plus: CASM3C Assay for Thrombomodulin Biomarker Activity (AID 2283051).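 Note: thrombomodulin protein level measured by ELISA 24 h after dosing.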 As to conditions: primary human coronary artery smooth muscle cells; actives raise or lower the signal.

Read-out in assay [2]: Tissue Factor, F3 (gene 2152)
The experiment in a line: BSK_CASM3C_TissueFactor: BioMAP Diversity Plus: CASM3C Assay for Tissue Factor Biomarker Activity (AID 2283052).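 Note: cell surface tissue factor protein level read by ELISA.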 As to conditions: primary human coronary artery smooth muscle cells; actives raise or lower the signal.

Read-out in assay [3]: Interferon-gamma inducible Protein 10 (IP10), CXCL10 (gene 3627)
The experiment in a line: BSK_hDFCGF_IP10: BioMAP Diversity Plus: hDFCGF Assay for Interferon-gamma inducible Protein 10 (IP10) Biomarker Activity (AID 2283053). As to conditions: primary human foreskin fibroblasts; actives raise or lower the signal. In short, it runs like this:
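Primary foreskin fibroblasts, human; 24 h compound exposure; IP-10 by ELISA; bidirectional fit vs DMSO.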

Read-out in assay [4]: Urokinase-type plasminogen activator receptor (uPAR), PLAUR (gene 5329)
Description: BSK_CASM3C_uPAR: BioMAP Diversity Plus: CASM3C Assay for Urokinase-type plasminogen activator receptor (uPAR) Biomarker Activity (AID 2283054).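 Note: cell-surface uPAR protein level quantified by ELISA.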 As to conditions: primary human coronary artery smooth muscle cells; actives raise or lower the signal.

Read-out in assay [5]: Vascular cell adhesion molecule 1 (VCAM1), VCAM1 (gene 7412)
The experiment in a line: BSK_CASM3C_VCAM1: BioMAP Diversity Plus: CASM3C Assay for Vascular cell adhesion molecule 1 (VCAM1) Biomarker Activity (AID 2283055).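 Note: VCAM-1 protein level quantified by ELISA on the cells.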 As to conditions: primary human coronary artery smooth muscle cells; actives raise or lower the signal.

Read-out in assay [6]: Collagen III, COL3A1 (gene 1281)
Description: BSK_hDFCGF_CollagenIII: BioMAP Diversity Plus: hDFCGF Assay for Collagen III Biomarker Activity (AID 2283056). The note with it: primary human foreskin fibroblasts; actives raise or lower the signal. In short, it runs like this:
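ELISA read-out of collagen III from human skin fibroblast cultures sampled 24 h post-dosing. Values were derived by bidirectional fitting relative to the DMSO vehicle control.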

Read-out in assay [7]: Epidermal growth factor receptor (EGFR), EGFR (gene 1956)
The experiment in a line: BSK_hDFCGF_EGFR: BioMAP Diversity Plus: hDFCGF Assay for Epidermal growth factor receptor (EGFR) Biomarker Activity (AID 2283057). As to conditions: primary human foreskin fibroblasts; actives raise or lower the signal. The essentials:
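hDFCGF system, primary human foreskin fibroblasts; compound 24 h; EGFR measured by ELISA; DMSO = negative control/baseline; bidirectional fitting.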

Read-out in assay [8]: Interleukin-8 (IL8), CXCL8 (gene 3576)
Description: BSK_hDFCGF_IL8: BioMAP Diversity Plus: hDFCGF Assay for Interleukin-8 (IL8) Biomarker Activity (AID 2283058). As to conditions: primary human foreskin fibroblasts; actives raise or lower the signal. In short, it runs like this:
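Cells used are human skin primary fibroblasts. Chemical is added, cultures run 24 h, then IL-8 is quantified by ELISA, and gain or loss versus DMSO control is fitted in both directions.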

A short description of assay [9]: BSK_hDFCGF_Proliferation: Cell Proliferation Assessment in the BioMAP Diversity Plus: hDFCGF Assay (AID 2283059).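 Note: curves fitted for both rise and fall of signal versus DMSO baseline.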 As to conditions: primary human foreskin fibroblasts. In short, it runs like this: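 Sub-confluent human foreskin fibroblast cultures receive test chemical […]. Relative cell number is quantified by sulforhodamine B staining (0.1%, after 10% TCA fixation) at 560 nm, with bidirectional fitting referenced to DMSO.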

Read-out in assay [10]: Macrophage colony-stimulating factor (MCSF), CSF1 (gene 1435)
Description: BSK_hDFCGF_MCSF: BioMAP Diversity Plus: hDFCGF Assay for Macrophage colony-stimulating factor (MCSF) Biomarker Activity (AID 2283060). The note with it: primary human foreskin fibroblasts; actives raise or lower the signal. In short, it runs like this: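 Primary human foreskin fibroblasts dosed with chemical; 24 h later, M-CSF quantified by ELISA; curves fitted in both directions vs DMSO negative control.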

A short description of assay [11]: BSK_hDFCGF_SRB: Viability Assessment in the BioMAP Diversity Plus: hDFCGF Assay (AID 2283061).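 Note: cells exposed to compound for 24 h before the read.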 As to conditions: primary human foreskin fibroblasts. In short, it runs like this: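 Readout is SRB absorbance at 560 nm, reflecting total protein in parallel cultures of human foreskin fibroblasts harvested 24 h after chemical dosing. Activity was fitted bidirectionally relative to DMSO.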

Read-out in assay [12]: TIMP metallopeptidase inhibitor 1 (TIMP1), TIMP1 (gene 7076)
The experiment in a line: BSK_hDFCGF_TIMP1: BioMAP Diversity Plus: hDFCGF Assay for TIMP metallopeptidase inhibitor 1 (TIMP1) Biomarker Activity (AID 2283062). The note with it: primary human foreskin fibroblasts; actives raise or lower the signal. The essentials: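 Human skin fibroblasts (primary), hDFCGF system; compound exposure 24 h; TIMP-1 by ELISA; bidirectional fit vs DMSO negative control; overt cytotoxicity by SRB in parallel wells.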

Read-out in assay [13]: Monokine induced gamma interferon (MIG), CXCL9 (gene 4283)
Description: BSK_hDFCGF_MIG: BioMAP Diversity Plus: hDFCGF Assay for Monokine induced gamma interferon (MIG) Biomarker Activity (AID 2283063). As to conditions: primary human foreskin fibroblasts; actives raise or lower the signal. The essentials:
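Chemicals were added to primary human foreskin fibroblast cultures, which were sampled 24 h later. MIG levels were then quantified by ELISA and responses fitted in both directions relative to DMSO.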

Read-out in assay [14]: Vascular cell adhesion molecule 1 (VCAM1), VCAM1 (gene 7412)
Description: BSK_hDFCGF_VCAM1: BioMAP Diversity Plus: hDFCGF Assay for Vascular cell adhesion molecule 1 (VCAM1) Biomarker Activity (AID 2283065).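 For AC50: VCAM-1 protein level quantified by ELISA after 24 h chemical exposure.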 The note with it: primary human foreskin fibroblasts; actives raise or lower the signal. The essentials: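 Human foreskin fibroblast primary cells, chemical exposure 24 h; VCAM-1 by ELISA; bidirectional fit, DMSO = negative control/baseline.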

Read-out in assay [15]: Plasminogen activator inhibitor-1 (PAI1), SERPINE1 (gene 5054)
The experiment in a line: BSK_hDFCGF_PAI1: BioMAP Diversity Plus: hDFCGF Assay for Plasminogen activator inhibitor-1 (PAI1) Biomarker Activity (AID 2283066). The note with it: primary human foreskin fibroblasts; actives raise or lower the signal. In short, it runs like this: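 Primary dermal fibroblasts (human foreskin), hDFCGF system; compound 24 h; PAI-1 by ELISA; bidirectional fit vs DMSO control.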

Read-out in assay [16]: Intercellular Adhesion Molecule 1 (ICAM1), ICAM1 (gene 3383)
Description: BSK_KF3CT_ICAM1: BioMAP Diversity Plus: KF3CT Assay for Intercellular Adhesion Molecule 1 (ICAM1) Biomarker Activity (AID 2283067). The note with it: primary human keratinocytes with fibroblasts; actives raise or lower the signal. In short, it runs like this: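 ICAM-1 levels are measured by ELISA 24 h after dosing a primary human co-culture of keratinocytes and foreskin fibroblasts. Activity in either direction is fitted relative to DMSO vehicle.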

Read-out in assay [17]: Interferon-gamma inducible Protein 10 (IP10), CXCL10 (gene 3627)
The experiment in a line: BSK_KF3CT_IP10: BioMAP Diversity Plus: KF3CT Assay for Interferon-gamma inducible Protein 10 (IP10) Biomarker Activity (AID 2283068). The note with it: primary human keratinocytes with fibroblasts; actives raise or lower the signal. The essentials:
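ELISA read-out of IP-10 after 24 h chemical dosing of human skin primary co-culture (keratinocytes, foreskin fibroblasts). Gain or loss of signal relative to DMSO, bidirectional curve fit.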

Read-out in assay [18]: Interleukin-1 alpha (IL1a), IL1A (gene 3552)
The experiment in a line: BSK_KF3CT_IL1a: BioMAP Diversity Plus: KF3CT Assay for Interleukin-1 alpha (IL1a) Biomarker Activity (AID 2283070). The note with it: primary human keratinocytes with fibroblasts; actives raise or lower the signal. In short, it runs like this: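 Human keratinocyte plus foreskin fibroblast primary co-culture, sampled 24 h after chemical dosing. IL-1a measured by ELISA; responses fitted bidirectionally against DMSO baseline (negative control), so gain or loss of signal both count.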

SMILES strings stand for the structures. Activity calls are given as the source filed them. Rule for the calls: active = hit-call score of the fitted dose curve at least 0.9, where 1 is the maximum; inactive = score below 0.9.

We go through six molecules from PubChem BioAssay (EPA / NIEHS).

For `c1ccc2c(c1)c1cccc3ccc4cccc2c4c31`, the result in assay [1], in assay [2], in assay [3], in assay [4], in [5] and in [6] was inactive. For the same molecule, the outcome in assay [7], in assay [8], in assay [9], in assay [10], in assay [11] and in [12] was inactive. The outcome in assay [13], in [14], in assay [15], in [16] and in assay [17] was inactive. The concentration at half-maximal activity (AC50) (in general, the concentration giving half of the maximal activity seen) in assay [18] was 0.016 µM (active).

As for `CC1CCC(C(C)CS)CC1S` (stereo not drawn), the AC50 was 29.1 µM (active) in [1]; 4.25 µM (active) in assay [3]; 20 µM (active) in assay [4]; 28.8 µM (active) in assay [5]; 4.29 µM (active) in assay [6]; 28 µM (active) in [8]. The AC50 in [9] is 4.84 µM (active); in assay [10], 6.95 µM (active); in assay [11] it was 7.28 µM (active); in [12] it was 6.08 µM (active); in assay [13], 7.33 µM (active); in assay [14], 2.78 µM (active). The AC50 in assay [16] was 35.5 µM (active); in assay [17], 20 µM (active); in assay [18], 30.2 µM (active). The result in assay [2], in assay [7] and in [15] was inactive.

Regarding `O=C(O)c1ccc([N+](=O)[O-])cc1`, the outcome in assay [1], in assay [2], in [3], in assay [4], in [5] and in [6] was inactive. The outcome in assay [7], in [8], in assay [9], in assay [10], in assay [11] and in [12] was inactive. The result in [13], in assay [14], in [15], in assay [16], in assay [17] and in assay [18] was inactive.

Consider `CCC(=O)OCc1ccccc1`, for which the outcome in assay [1], in assay [2], in assay [3], in [4], in assay [5] and in assay [6] was inactive. The outcome in assay [7], in assay [8], in assay [9], in [10], in assay [11] and in assay [12] was inactive. The outcome in assay [13], in assay [14], in assay [15], in [16], in assay [17] and in assay [18] was inactive.

Regarding `C#C[C@]1(O)CC[C@H]2[C@@H]3CCC4=Cc5oncc5C[C@]4(C)[C@H]3CC[C@@]21C`, the outcome in [1], in [2], in assay [3], in assay [4], in assay [6] and in [7] was inactive. Besides, the outcome in assay [8], in assay [9], in assay [10], in assay [11], in assay [12] and in [13] was inactive. Also, the outcome in [15], in assay [16], in [17] and in assay [18] was inactive. For the same molecule, the AC50 in assay [5] was 25 µM (active); in [14] it was 20 µM (active).

Take `CCCCCCCCC=O`: the outcome in [1], in assay [2], in [3], in assay [4], in assay [5] and in [6] was inactive. Further, the result in [7], in assay [8], in assay [9], in assay [10], in assay [11] and in assay [12] was inactive. In addition, the outcome in assay [13], in assay [14], in [15], in [16], in [17] and in [18] was inactive.
